Experimental data from ChEMBL document CHEMBL4513216, “Probing the Open Global Health Chemical Diversity Library for Multistage-Active Starting Points for Next-Generation Antimalarials” (ACS Infect Dis, 2020).
Hit rate of the full screen: of about 68,000 compounds, about 2,700 (4%) showed an effect of 50% or more. What follows is part of a selection rich in strong results, with near analogues and random picks from the rest.

System: Plasmodium berghei
Experiment: Screen against P. berghei liver stage (PbLuc), transformed with Luciferase, at 2uM
Type: functional, HepG2
Conditions: tested at 2 uM

SMILES | INHIBITION
CC(=O)N1CC2(CCNCC2)c2cc(Cl)ccc21 | 62.25%
CC(C)(C(=O)N1CCCC(OCc2cccnc2)C1)n1cccc1 (stereo not given) | 27.81%
COc1cccc(-c2n[nH]cc2C(=O)NC(C)CC(=O)O)c1 (stereo not given) | 1.06%
CCOCC(O)CN1CCN(C(=O)c2ccccc2Cl)CC1 (stereo not given) | -45.23%
COc1ncccc1CNC(=O)c1ccco1 | 51.46%
CCC(C)NC(=O)c1cc(S(N)(=O)=O)c(Br)s1 (stereo not given) | -70.18%
COc1ccc(OCCN(C)S(=O)(=O)c2cnn(C)c2)cc1 | 83.12%
NC(=O)c1cc(C2CCCN(Cc3ccc4c(c3)OCCO4)C2)n[nH]1 (stereo not given) | -16.03%
COc1cc(CNCCn2cc(C)cn2)c2c(c1)CC(C)O2 (stereo not given) | -11.26%
CCNc1ncc(C(=O)NCc2ccc(F)c(C(F)(F)F)c2)cn1 | -18.6%
O=C(NCCc1ccco1)Nc1cc(C(F)(F)F)c[nH]c1=O | -6.16%
CC(=O)N(Cc1ncc(C)o1)C1CCN(CCc2ccncc2)C1 (stereo not given) | -23.45%
CCc1nn(C)c2[nH]nc(NC(=O)c3cccnc3OC)c12 | -3.4%
CCC(CO)N(Cc1ccco1)C(=O)c1ccccc1NC (stereo not given) | 4.57%
CCS(=O)(=O)N1CCC(NC(=O)c2cc(C)ccc2O)CC1 | -12.19%
Cc1nccn1CCN(C)C(=O)C1CCN(C(=O)C2CCC2)CC1 | 20.45%
CC(Cc1cn(CCc2nnn[nH]2)nn1)c1ccccc1 (stereo not given) | 29.41%
Cc1cn2nc(N3CCCC3C(=O)N3CCOCC3)sc2n1 (stereo not given) | -11.41%
CC(NCc1ccncc1)c1cc(F)ccc1N1CCN(C)CC1 (stereo not given) | 24.88%
CCC(CC)C(=O)N1CCOC2(COCCN(CC(=O)NC)C2)C1 (stereo not given) | 48.52%
O=C(NC[C@H]1OC[C@@H](NCc2ccccc2F)[C@@H]1O)c1ccc(F)cc1 | -13.88%
O=C(NCC1CC1)c1n[nH]c2c1CNCC2 | 5.69%
Cc1occc(=O)c1OCc1noc(C(=O)NC(C)C)n1 | 2.06%
CN1CCC2(CCN(C(=O)c3ccccc3)CC2)C1 | 39.18%
CCCC1COCCN1Cc1ccc(S(=O)(=O)NC)cc1 (stereo not given) | 30.96%
Cc1cc(CN(C)C(=O)NC2CCN(Cc3ccccn3)CC2)no1 | -7.82%
CCN1CC2(CNCCN(C(=O)Nc3ccccc3)C2)CC1=O (stereo not given) | 17.77%

SMILES | INHIBITION
NC(=O)C(CNC(=O)Cc1ccc(F)cc1)Cc1ccc(F)cc1 (stereo not given) | -39.58%
Cn1ccc(C(=O)N2C[C@@H]3CN(CC4CC4)CCO[C@@H]3C2)n1 | 42.79%
Cc1nc(CN2CCO[C@H]3[C@@H](Oc4ccccn4)CC[C@@H]32)cs1 | 27.9%
O=C(c1cc(-n2cnnn2)ccc1Cl)N1CCN(c2ccccc2)CC1 | 8.92%
COCCN1CCOCC2(CCN(c3cnccn3)CC2)C1 | 50.85%
CC(C)CN1CC[C@@H]2[C@H](CC1)N(S(C)(=O)=O)CCS2(=O)=O | 30.95%
CC1(C)CC(n2cc3nc(N4CCCC4)[nH]cc-3c2=O)CC(C)(C)N1 | 6.2%
CN(C)CC(=O)N1CCOCC2(C1)CN(c1ccccc1)C(=O)CO2 (stereo not given) | 17.78%
CC(C)c1noc(C(C)S(=O)(=O)Cc2nc(C3CC3)no2)n1 (stereo not given) | -17.22%
Cc1ccc(N2CCC3(CCN(Cc4csc(C)n4)CC3)CC2)nn1 | 18.91%
Cc1ccccc1OC1CCN(CC(=O)Nc2cn(C)nc2C)CC1 | 54.75%
CCC1(c2ccc(NS(=O)(=O)c3cccs3)cc2)CCC(=O)NC1=O (stereo not given) | -13.33%
COCCCN1CCC(C(=O)c2cc(F)ccc2F)CC1 | -6.4%
O=C(C1CCC1)N1CCC2(CCCN2CC2CC2)CC1 | 55.66%
C=Cc1ccc(C(=O)NC2CCCc3nc(N(C)C)ncc32)cc1 (stereo not given) | 34.61%
CCn1cc(C(=O)N2CCOC(c3nc(-c4cccs4)no3)C2)cn1 (stereo not given) | -36.52%
Cc1cn2nc(N3CCCC3C(=O)N3CCSCC3)sc2n1 (stereo not given) | 55.36%
COCC(=O)N1CCCC2(CCN(c3ccsc3)C2=O)C1 (stereo not given) | -68.7%
CC(C)(C)NC(=O)CNc1ncc(Br)cn1 | -20.72%
O=c1c2c[nH]c(N3CCCCC3)nc-2cn1-c1ccc2c(c1)OCO2 | 33.2%
CCC(=O)Nc1cc(Cl)ccc1C(=O)N(C)Cc1noc(CC)n1 | 1.1%
Cc1c(NCc2ccc(C#N)cc2)cccc1S(=O)(=O)NC1CC1 | 21.14%
CCNC(=O)N1CCc2ccc(NC(=O)NCCOCC)cc21 | 10.1%
O=C1N(Cc2ccccc2F)CCCC12CCN(C1CCSCC1)C2 (stereo not given) | 11.26%
CC(=O)NCCCSC1CCN(c2ccccc2Cl)C1=O (stereo not given) | 68.61%
COc1cccnc1NC(=O)c1ccc(COCC(F)(F)F)cc1 | -14.46%
Cn1c(CCNc2nccnc2C#N)nc2ccc(F)cc21 | 8.03%

SMILES | INHIBITION
Cc1nc2c(c(N3CC=CC3)n1)CCN(c1ncccc1C(N)=O)CC2 | -11.31%
Cc1ccc(CN2CC[C@H]3CO[C@H](CN4CCN(C)CC4)[C@H]3C2)o1 | 16.78%
Cc1ccc(C)c(OC(C)C(=O)Nc2cccnc2)c1 (stereo not given) | 1.42%
Cc1cc(C)n(CC(C)CNC(=O)NCc2c(C)cc(C)[nH]c2=O)n1 (stereo not given) | 10.14%
Cc1ccccc1C(NC(=O)CCCS(C)(=O)=O)C(C)(C)C (stereo not given) | 33.22%
CC(C)(C)CC(=O)N1CC[C@H]2CC(=O)N(CCc3c[nH]cn3)CC[C@H]2C1 | 17.31%
CC(C)Nc1cc(N2CCC(n3cc(C4CCCC4)nn3)CC2)ncn1 | -1.21%
COc1cc(C)c(CN2CCC3(CC2)C(C(=O)O)CC(=O)N3C)cc1C (stereo not given) | 1.82%
O=C(O)[C@H]1OCC(=O)N(Cc2cccc(F)c2)[C@@H]1c1ccc(Cl)cc1 | -4.48%
Cc1ccccc1C(CC(=O)NCc1nnc(N)s1)c1ccccc1 (stereo not given) | 9.13%
CCOc1ccc2ccccc2c1CNCC1CCNCC1 | -14.75%
CN(C)CCCN1CC2(CCN(C(=O)C3(C)CCCCO3)CC2)OC1=O (stereo not given) | -64.97%
Cc1cc(NCCNS(=O)(=O)c2cccc(Cl)c2)nc(C)n1 | -42.54%
O=C(c1cccc(-c2ccc(F)cc2)c1)N1CCCC(O)(CO)CC1 (stereo not given) | 35.7%
CCC(O)CN1CCN(C(=O)c2cc(Cl)cc3cccnc23)CC1 (stereo not given) | -28.58%
COc1ccccc1Oc1ncccc1CNC(=O)C1(C)CCCNC1 (stereo not given) | 43.27%
Cc1cccc(N2CCC3(CCCN3Cc3cn(C)nc3C)CC2)n1 | 50.32%
Cc1nc(N)cc(N2CCCC(COc3cccc(F)c3)C2)n1 (stereo not given) | 59.8%
CC(C)N(C(=O)CCc1cccc(F)c1)C1CCOCC1 | -7.16%
O=C(C1CC1)N1CCCC1C1CCN(Cc2ccccc2)CC1 (stereo not given) | 53.86%
Cc1nc(CN2CCCC(c3nc(C)n4c(C)c(C)sc34)C2)co1 (stereo not given) | -12.89%
COc1ccc(Cl)cc1CN(CC(N)=O)C(C)C | 50.46%
N#Cc1ccccc1CNC(C(=O)N1CCOCC1)c1ccccc1 (stereo not given) | -13.11%
CC(C)c1ccc(NS(=O)(=O)C=c2[nH]c(=O)n3cccc3c2=O)cc1 | 9.43%
COCC(=O)N1CCC2(CCN(Cc3cccnc3)C2)CC1 | 51.81%
CC(O)CN1CCN(C(=O)c2ccn(-c3cccc(Cl)c3)n2)CC1 (stereo not given) | -42.32%
Cc1nc(C)c(CN2CCC(N(C)Cc3nnc(C4CC4)o3)C2)s1 (stereo not given) | 37.9%

SMILES | INHIBITION
Cn1nc(C2CCCC2)c(-c2ccc3c(c2)OCO3)c1N | 53.33%
CCOc1ccc(SCCNS(=O)(=O)CC)cc1 | 20.15%
CN(Cc1ccsc1)C(=O)CN1CCOC(Cn2cncn2)C1 (stereo not given) | 46.09%
O=C(CCNc1ncccn1)N1CCN(c2nccs2)CC1 | 9.41%
COc1cccc(OCC2CCCN(C(=O)CCCn3cccn3)C2)c1 (stereo not given) | 31.51%
CS(=O)(=O)CCCNC1(c2ccc(Br)cc2)CCC1 | 55.36%
CN(Cc1ccccc1F)Cc1cc2c(cc1Br)OCCO2 | 12.68%
Cc1nccn1-c1nccnc1C1CCCN(C)C1 (stereo not given) | 1.75%
CN(C)S(=O)(=O)N1CCC2(CCCN(Cc3ccc(F)cc3)C2=O)C1 (stereo not given) | -37.84%
CN(Cc1noc(C2CC2)n1)C1CCN(CCc2cnn(C)c2)C1 (stereo not given) | 64.87%
COc1ccc(-c2noc([C@@H]3C[C@@H](O)CN3C3CCOCC3)n2)cc1 | 38.62%
COCCO[C@H]1CCN(C(=O)c2ccoc2C)[C@H]1Cc1cnn(C)c1 | 5.35%
COc1ccc(S(=O)(=O)NCCCc2nnc3nc(C)cc(C)n23)cc1 | 12.7%
O=C(CC1CCc2ccccc21)NC1(C(=O)O)CCCC1 (stereo not given) | 16.93%
CC(=O)N1CCC2(CC1)CN(C)C(=O)C[C@H]2C(F)(F)F | 64.92%
O=C1NCCCCC1NC(=O)N1CCc2ccccc21 (stereo not given) | 50.42%
Cc1ccc(OCC2CCCN(CC3CCOCC3)C2)cc1 (stereo not given) | 60.13%
CCOc1ccc(C(=O)N(CCOC)Cc2c(C)nn(CC)c2C)o1 | 65.1%
CCC(CC)NC(=O)c1ccc2nnc(C3CCN(C(C)=O)C3)n2c1 (stereo not given) | 30.75%
COc1cccc(-c2cc(NCCN(C)C)nc3[nH]ccc23)n1 | 0.51%
CCc1nnc2n1CCN(C(=O)Cc1csc(-c3ccco3)n1)C2 | -5.2%
Cn1cnnc1S(=O)(=O)C1CCN(S(=O)(=O)c2ccc(F)c(Cl)c2)CC1 | 60.09%
CC(C)(C)NC(=O)C1CSCN1S(=O)(=O)c1cccc(F)c1 (stereo not given) | 7.74%
C=C(C)CN(CC)Cc1nc(C)no1 | -12.44%
